Results taken from PubChem BioAssay (Tox21).
Results filed as inconclusive are left out. Activity calls are given as the source filed them. Unless noted, calls come from the whole dose curve; as a rule, active = well fitted curve in the direction sought with a large enough effect in the repeat runs; inconclusive = weak or mixed curves; inactive = no such curve, though single readings can be large; an effect the other way counts as inactive or inconclusive.

Columns and labels:
[1] = molecular target: Retinoic acid receptor RXR-alpha (Homo sapiens) (UniProt P19793); experiment: qHTS assay to identify small molecule agonists of the RXR signaling pathway (AID 1159527; calls by dose curve; note: nearly all actives have a fitted effect of over 35% in size)
In short: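 Read-out: beta-lactamase FRET ratio (405 nm excitation, 460 and 530 nm emission) after 2 hr substrate loading at room temperature. Cells were RXR-alpha-UAS-bla HEK 293T treated with compounds for 16 hr in 2% charcoal-stripped FBS medium.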

[2] = qHTS assay to identify small molecule agonists of the RXR signaling pathway - cell viability counter screen (AID 1159529); note: series mostly up to about 77 µM; nearly all actives have a fitted effect of over 50% in size
In short: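 HEK 293T RXRa-bla cells, 2% CS-FBS; 5 h settle; cpd 16 h 37 C, 5% CO2; CellTiter-Glo 30 min RT, luminescence. Tetraoctyl ammonium bromide as positive control.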

[3] = qHTS assay to identify small molecule antagonists of the retinoic acid receptor (RAR) signaling pathway (AID 1159552; note: nearly all actives have a fitted effect of over 50% in size)
In short: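 Cells of the C3RL4 line were seeded, incubated overnight, then dosed with compounds in DMSO followed immediately by retinol (1 uM final). Six hours later luciferase detection reagent went in; signal was measured after 30 min at RT.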

[4] = qHTS assay to identify small molecule agonists of the retinoic acid receptor (RAR) signaling pathway (AID 1159553)
In short: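 Activation of retinol signaling was monitored via a RARE luciferase reporter in C3RL4 cells. After 6 hr compound treatment at 37 C, detection reagent was added for 30 min at room temperature before luminescence reading.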

[5] = qHTS assay to identify small molecule antagonists of the estrogen related receptor (ERR) signaling pathway from Tox21 library - cell viability counter screen (AID 1224834); note: nearly all actives have a fitted effect of over 30% in size
In short: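 CellTiter-Fluor fluorescence measured; ERR cells; 17.5 h compound incubation at 37 C; 30 min reagent step.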

[6] = molecular target: Luciferin 4-monooxygenase (Photinus pyralis) (UniProt P08659); experiment: qHTS assay to identify small molecule inhibitors of firefly luciferase (AID 1224835); note: series mostly up to about 120 µM; nearly all actives have a fitted effect of over 25% in size
In short: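 Quantitative HTS format; KM concentrations of both substrates. Purified P. pyralis FLuc activity quantified from luminescence images.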

[7] = qHTS assay to identify small molecule agonists of the constitutive androstane receptor (CAR) signaling pathway - cell viability counter screen (AID 1224836); note: series mostly up to about 92 µM; nearly all actives have a fitted effect of over 45% in size
In short: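 HepG2-CYP2B6-hCAR, 2500 cells/well, 4 h pre-incubation; cpd 15 conc + PK11195 0.75 uM final; 23 h, 37 C/5% CO2; CellTiter-Fluor, fluorescence.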

[8] = qHTS assay to identify small molecule antagonists of the constitutive androstane receptor (CAR) signaling pathway - cell viability counter screen (AID 1224837); note: series mostly up to about 92 µM; nearly all actives have a fitted effect of over 45% in size
In short: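 Using CellTiter-Fluor, viability is scored in HepG2 cells stably carrying hCAR and a 2.2kb CYP2B6 reporter after 23 hr compound exposure across 15 concentrations, with CITCO present at 50 nM.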

[9] = molecular target: Nuclear receptor subfamily 1 group I member 3 (Homo sapiens) (UniProt Q14994); experiment: qHTS assay to identify small molecule antagonists of the constitutive androstane receptor (CAR) signaling pathway (AID 1224838);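 note: HepG2 cells stably expressing hCAR with CYP2B6 luciferase reporter stimulated by CITCO; nearly all actives have a fitted effect of over 40% in size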
In short: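 Reporter luminescence was quantified after 24 h exposure of hCAR/CYP2B6-2.2kb double-stable HepG2 cells to compounds at 15 concentrations in the presence of 50 nM CITCO final.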

[10] = molecular target: Nuclear receptor subfamily 1 group I member 3 (Homo sapiens) (UniProt Q14994); experiment: qHTS assay to identify small molecule agonists of the constitutive androstane receptor (CAR) signaling pathway (AID 1224839);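 note: HepG2 cells stably carrying human CAR and a CYP2B6 luciferase reporter; series mostly up to about 92 µM; nearly all actives have a fitted effect of over 15% in size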
In short: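 HepG2-CYP2B6-hCAR cells, 2500/well, 4 h pre-incubation; compounds 15 conc.; PK11195 0.75 uM final; 24 h, 37 C/5% CO2; ONE-Glo luciferase read.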

[11] = qHTS assay to identify small molecule antagonists of the estrogen related receptor signaling pathway with the pleiotropic PPARgamma coactivator (PGC) from Tox21 10K library (AID 1224841; call rule not given here; note: series mostly up to about 92 µM; actives are mostly falling curves and most rising ones were filed inactive; nearly all actives have a fitted effect of over 50% in size)
In short: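 Each well held 2,000 PGC/ERR cells, pre-incubated six hours (37 C, 5% CO2). Test substances in DMSO were added by pin tool and left for 18 h at 37 C before luciferase detection by One-Glo.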

[12] = qHTS assay to identify small molecule agonists of the estrogen related receptor signaling pathway with the pleiotropic PPARgamma coactivator (PGC) from Tox21 10K library (AID 1224842); note: nearly all actives have a fitted effect of over 15% in size
In short: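 PGC/ERR reporter cells (NTP line) were seeded 2,000 per well, rested 6 h at 37 C/5% CO2, then pin-dosed with compounds in DMSO for 18 h at 37 C; luciferase read by One-Glo luminescence after 30 min at room temperature.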

[13] = qHTS assay to identify small molecule agonists of the hypoxia (HIF-1) signaling pathway - cell viability counter screen (AID 1224844; calls by dose curve; note: nearly all actives have a fitted effect of over 50% in size)
In short: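 Multiplexed with the HRE beta-lactamase assay, this viability read used CellTiter-Glo luminescence (30 min, RT) on HRE-bla ME-180 cells treated 17 hrs with compounds in 0.5% dialyzed FBS medium.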

[14] = qHTS assay to identify small molecule agonists of H2AX (AID 1224845; active = well fitted activation curve with a large enough effect in the signal ratio in the repeat runs, not every such curve was filed as active; the % refers to the signal ratio)
In short: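 Wild-type CHO-K1 cells plated overnight, then exposed 3 hr at 37C to compounds at 15 concentrations (0.76% DMSO). Lysed, then HTRF anti-pH2AX(S139)-cryptate/anti-H2AX-d2 detection after 24 hr at room temperature; emissions 665 and 620 nm.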

[15] = qHTS assay to identify small molecule agonists of the hypoxia (HIF-1) signaling pathway (AID 1224846; active = well fitted activation curve with a large enough effect in the signal ratio in the repeat runs, not every such curve was filed as active; the % refers to the signal ratio)
In short: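 Hypoxia-pathway activation was scored as increased beta-lactamase from an HRE-controlled reporter in ME-180 cells; plated at 2,000 cells per well with 0.5% dialyzed FBS, they were exposed 17 hrs to compounds and then given CCF4-AM.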

[16] = qHTS assay to identify small molecule agonists of H2AX - cell viability counter screen (AID 1224847; calls by dose curve; note: top concentration of the series differs between compounds; nearly all actives have a fitted effect of over 30% in size)
In short: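 Cells plated first: CHO-K1, 1000 per well in 10% FBS medium, incubated overnight at 37C. Then 15-point compound titration added (final DMSO 0.76%) for 3 hr. Finally CellTiter-Glo added and luminescence read.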

[17] = qHTS assay to identify small molecule antagonists of the estrogen related receptor (ERR) signaling pathway from Tox21 library (AID 1224848); note: nearly all actives have a fitted effect of over 50% in size
In short: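 Screening used an ERR reporter line supplied by NTP, exposed for 18 h at 37 C to library compounds delivered in DMSO. Signal was luciferase luminescence developed with ONE-Glo at room temperature for 30 min.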

[18] = qHTS assay to identify small molecule antagonists of the estrogen related receptor signaling pathway with the pleiotropic PPARgamma coactivator (PGC) from Tox21 10K library - cell viability counter screen (AID 1224840; active = well fitted cell-killing curve with a large enough effect in the repeat runs, not every such curve was filed as active; note: nearly all actives have a fitted effect of over 40% in size)
In short: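 Here the PGC/ERR cells serve as a cytotoxicity control: they are exposed to compounds for 17.5 hours at 37 C, and live-cell signal is quantified using CellTiter-Fluor fluorescence.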

[19] = molecular target: Thyrotropin receptor (Homo sapiens) (UniProt P16473); experiment: qHTS assay to identify small molecule agonists of the thyroid stimulating hormone receptor (TSHR) signaling pathway (AID 1224843; calls by dose curve; note: nearly all actives have a fitted effect of over 45% in size)
In short: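 Cell line HEK293 with TSHR; density 800/well. Exposure 30 min RT. Readout HTRF cAMP (cAMP-d2/anti-cAMP-cryptate), 1 h RT before reading.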

[20] = qHTS assay to identify small molecule antagonists of the retinoid acid receptor (RAR) signaling pathway - cell viability counter screen (AID 1159551); note: nearly all actives have a fitted effect of over 35% in size
In short: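 Seed C3RL4 cells; next day add compound, then retinol to 1 uM final; incubate 6 h at 37 C; add CellTiter-Glo; read luminescence after 30 min at RT.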
% is set by controls: 0 for no effect and ±100 for the full control effect.

Chain of Thyrotropin receptor (Homo sapiens) (P16473 whole entry, looked up): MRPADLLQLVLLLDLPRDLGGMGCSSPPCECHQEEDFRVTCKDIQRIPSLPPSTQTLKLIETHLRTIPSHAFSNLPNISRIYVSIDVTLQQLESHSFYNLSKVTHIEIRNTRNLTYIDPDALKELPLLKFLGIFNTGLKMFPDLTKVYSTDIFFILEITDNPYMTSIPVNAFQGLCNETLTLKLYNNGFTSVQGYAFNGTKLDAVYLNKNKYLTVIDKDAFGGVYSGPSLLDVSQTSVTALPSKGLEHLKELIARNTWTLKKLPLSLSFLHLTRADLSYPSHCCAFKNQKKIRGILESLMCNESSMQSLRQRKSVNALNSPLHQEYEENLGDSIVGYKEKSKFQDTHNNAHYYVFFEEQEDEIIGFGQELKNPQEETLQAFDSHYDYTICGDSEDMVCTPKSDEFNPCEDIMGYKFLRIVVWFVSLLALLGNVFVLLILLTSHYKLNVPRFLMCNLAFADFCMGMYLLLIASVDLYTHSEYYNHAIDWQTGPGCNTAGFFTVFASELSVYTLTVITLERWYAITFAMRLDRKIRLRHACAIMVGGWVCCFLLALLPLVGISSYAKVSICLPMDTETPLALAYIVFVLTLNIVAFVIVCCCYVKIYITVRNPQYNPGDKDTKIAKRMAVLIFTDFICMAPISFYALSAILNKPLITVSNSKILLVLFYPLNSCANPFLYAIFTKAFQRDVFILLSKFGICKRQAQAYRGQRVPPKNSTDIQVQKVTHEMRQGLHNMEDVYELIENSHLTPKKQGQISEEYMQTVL
Chain of Luciferin 4-monooxygenase (Photinus pyralis) (P08659 whole entry, looked up): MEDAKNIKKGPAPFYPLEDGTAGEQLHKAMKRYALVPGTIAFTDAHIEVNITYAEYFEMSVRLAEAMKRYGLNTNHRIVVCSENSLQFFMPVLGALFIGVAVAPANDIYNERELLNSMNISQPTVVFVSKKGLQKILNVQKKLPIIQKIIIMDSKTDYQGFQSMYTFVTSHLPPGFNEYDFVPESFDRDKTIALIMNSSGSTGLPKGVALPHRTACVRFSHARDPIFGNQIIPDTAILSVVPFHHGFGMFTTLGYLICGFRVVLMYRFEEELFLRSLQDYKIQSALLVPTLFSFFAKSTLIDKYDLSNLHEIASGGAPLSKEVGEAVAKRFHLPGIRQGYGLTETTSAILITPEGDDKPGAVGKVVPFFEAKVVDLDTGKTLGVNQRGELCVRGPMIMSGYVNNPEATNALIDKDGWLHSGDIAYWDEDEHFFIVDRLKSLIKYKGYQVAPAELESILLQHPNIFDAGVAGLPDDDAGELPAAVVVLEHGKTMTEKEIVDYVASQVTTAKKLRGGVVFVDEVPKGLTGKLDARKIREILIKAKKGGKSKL
Chain of Nuclear receptor subfamily 1 group I member 3 (Homo sapiens) (Q14994 whole entry, looked up): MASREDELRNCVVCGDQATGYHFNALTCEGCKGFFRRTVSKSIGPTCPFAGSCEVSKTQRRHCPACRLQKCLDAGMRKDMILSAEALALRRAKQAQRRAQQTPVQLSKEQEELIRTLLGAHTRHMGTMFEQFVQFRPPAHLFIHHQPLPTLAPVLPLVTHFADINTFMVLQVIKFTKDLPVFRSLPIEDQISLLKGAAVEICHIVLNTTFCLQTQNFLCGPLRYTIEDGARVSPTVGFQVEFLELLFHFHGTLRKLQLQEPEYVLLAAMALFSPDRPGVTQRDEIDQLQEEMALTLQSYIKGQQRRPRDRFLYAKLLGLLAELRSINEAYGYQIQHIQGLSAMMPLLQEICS
Chain of Retinoic acid receptor RXR-alpha (Homo sapiens) (P19793 whole entry, looked up): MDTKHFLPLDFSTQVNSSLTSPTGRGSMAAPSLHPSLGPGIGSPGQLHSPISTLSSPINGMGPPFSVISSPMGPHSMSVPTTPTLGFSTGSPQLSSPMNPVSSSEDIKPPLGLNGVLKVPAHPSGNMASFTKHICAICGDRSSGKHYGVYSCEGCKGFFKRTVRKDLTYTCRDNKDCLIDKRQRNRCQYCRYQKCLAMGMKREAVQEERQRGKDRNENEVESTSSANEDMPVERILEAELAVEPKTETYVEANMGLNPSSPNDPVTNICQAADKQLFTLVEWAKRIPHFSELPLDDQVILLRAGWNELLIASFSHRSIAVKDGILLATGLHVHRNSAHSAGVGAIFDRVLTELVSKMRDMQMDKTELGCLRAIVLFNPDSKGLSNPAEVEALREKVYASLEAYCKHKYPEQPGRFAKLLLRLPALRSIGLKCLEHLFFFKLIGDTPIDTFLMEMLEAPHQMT

CCCCCCCCCCCCCBr
inactive: Potency [1] | outcome [2] | outcome [3] | Potency [4] | outcome [5] | Potency [6] | outcome [7] | outcome [8] | Potency [9] | Potency [10] | outcome [11] | outcome [12] | outcome [13] | outcome [14] | outcome [15] | outcome [16] | Potency [17]

CC(=O)OC(C)=O
inactive: Potency [1] | outcome [2] | outcome [3] | Potency [4] | outcome [5] | Potency [6] | outcome [7] | outcome [8] | Potency [9] | Potency [10] | outcome [13] | outcome [14] | outcome [15] | outcome [16]

CO[Si](CCCn1c(=O)n(CCC[Si](OC)(OC)OC)c(=O)n(CCC[Si](OC)(OC)OC)c1=O)(OC)OC
inactive: Potency [1] | outcome [2] | outcome [3] | Potency [4] | outcome [5] | Potency [6] | outcome [7] | outcome [8] | Potency [9] | Potency [10] | outcome [18] | outcome [19] | outcome [14] | outcome [15] | outcome [16]

CC(=O)CCc1ccc(OC(C)=O)cc1
inactive: Potency [1] | outcome [2] | outcome [3] | Potency [4] | outcome [5] | Potency [6] | outcome [7] | outcome [8] | Potency [9] | Potency [10] | outcome [18] | outcome [19] | outcome [14] | outcome [15] | outcome [16]

N[C@@H](Cc1ccc(O)cc1)C(=O)O
inactive: activation [1] 0.71% [at 6.98 µM] | activity change, negative = cytotoxicity [2] 2.08% [at 6.97 µM] | activity change, negative = cytotoxicity [20] -0.852% [at 8.39 µM] | activation [4] 0.0879% [at 8.36 µM] | viability change, negative = cytotoxic [5] 1.55% [at 8.39 µM] | activity change, negative = inhibition [6] 1.38% [at 10.5 µM] | viability change, negative = cytotoxic [7] -0.95% [at 8.39 µM] | activity, negative = inhibition [9] -4.54% [at 8.39 µM] | activation [10] -2.78% [at 8.39 µM] | viability change, negative = cytotoxic [18] 3.49% [at 8.39 µM] | activity change, negative = cytotoxicity [13] 2.31% [at 6.97 µM] | activation (H2AX phosphorylation) [14] 0.078% [at 14 µM] | activation [15] -0.522% [at 7.01 µM] | activity change, negative = cytotoxicity [16] 5.12% [at 14 µM]

C=C(C)C1CC=C(C)C(=O)C1 (stereo unspecified)
inactive: Potency [1] | outcome [2] | outcome [20] | outcome [5] | Potency [6] | outcome [7] | outcome [8] | outcome [18] | outcome [19] | outcome [13] | outcome [14] | outcome [15] | outcome [16]

c1ccc2cnccc2c1
inactive: outcome [2] | outcome [20] | outcome [3] | Potency [4] | outcome [5] | Potency [6] | outcome [7] | outcome [8] | Potency [9] | Potency [10] | outcome [18] | outcome [12] | outcome [13] | outcome [14] | outcome [15] | outcome [16] | Potency [17]

OCC(O)CN1CCN(c2ccccc2)CC1 (stereo unspecified)
inactive: Potency [1] | outcome [2] | Potency [4] | outcome [5] | Potency [6] | outcome [7] | outcome [8] | Potency [9] | Potency [10] | outcome [18] | outcome [19] | outcome [13] | outcome [14] | outcome [16]

COc1cc2c(cc1OC)CN(C(=O)[C@H](C)N[C@@H](CCc1ccccc1)C(=O)O)[C@H](C(=O)O)C2
inactive: Potency [1] | outcome [2] | outcome [20] | Potency [4] | outcome [5] | Potency [6] | outcome [7] | Potency [9] | Potency [10] | outcome [19] | outcome [15] | outcome [16]
